An excerpt weighted towards active compounds, which were near 1.7% of everything screened.
KCNH2 3.1 inh: qHTS for Inhibitors of KCHN2 3.1: Mutant qHTS. AID 720553, 2013. U2OS KCNH2 3.1, thallium flux FluxOr; stronger effect = lower value. activity change, % (tested at about 1.8 µM). 340,000 compounds, 0.95% hits;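 active means maximum activity change below -70%; inconclusive means maximum activity change from -70% to -50%; inactive means maximum activity change above -50%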;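 further: thallium influx rate constant from kinetic fluorescence after stimulation buffer; on the % scale 0 is the no-effect control and ±100 the full control effect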
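Thallium flux read-out: FluxOr dye with Red40 quencher in HBSS/HEPES, 45 min at RT. Rate constants from kinetic reads were normalized to positive and negative DMSO controls. Cells: U2OS virally expressing the 3.1 isoform.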
TRPML1 agonist: qHTS for Agonists of the Human Mucolipin Transient Receptor Potential 1 (TRPML1). AID 624414, 2012. Mucolipin-1 (Homo sapiens), Q9GZU1. TRPML1-expressing cells, Ca2+ dye fluorescence, FDSS. 410,000 compounds, 0.12% hits. activation, % (no concentration beside the values); in the data active means activation above about 50%; inconclusive means mostly about 30% to 49%; further: 0% is about no effect
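Tetracycline-induced TRPML1-DL cells are seeded and incubated overnight before loading with a no-wash Ca2+ dye and quencher. Agonist activity is taken from the 110 s fluorescence read following compound pin-transfer on an FDSS, before EC80 54-4 challenge.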
TRPML1 inh: qHTS for Inhibitors of the Human Mucolipin Transient Receptor Potential 1 (TRPML1). TRPML1-inducible cells, Ca2+ dye fluorescence, FDSS; stronger effect = lower value; inhibition of EC80 agonist-evoked calcium signal. 390,000 compounds, 0.02% hits. AID 624415, 2012. activity change, negative = inhibition, % (concentration not given with the values); in the data active means activity change below about -50%; inconclusive means between about -30% and that limit;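 further: stimulus is agonist 54-4 at its EC80 concentration; on the % scale 0 is the no-effect control and ±100 the full control effect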
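Calcium fluorescence in TRPML1-DL cells induced overnight with Tet: a 110 s read after compound pin addition, then a 110 s antagonist read after challenge with 54-4 at 4 uM final (EC80).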
TRHR enhancer-1: qHTS for Small Molecule Agonists and Allosteric Enhancers of Human TRH Receptor: Primary Screen for Enhancers | TRHR cells, fluo-8 calcium fluorescence, EC20 TRH enhancement | 360,000 compounds, 0.66% hits | Thyrotropin-releasing hormone receptor (Homo sapiens), P34981 | enhancement, % at 2 µM | AID 493056, 2011; in the data active means enhancement above about 30%; further: 0% is about no effect
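Enhancer read-out: after compound pinning and an initial kinetic agonist-mode read, an EC20 of TRH (10 nM final) was injected and fluo-8 calcium signal (Ex 480/Em 530) followed at 1 s/cycle for 100 cycles in TRHR-expressing cells.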
TRHR agonist-1: qHTS for Small Molecule Agonists and Allosteric Enhancers of Human TRH Receptor: Primary Screen for Agonists; TRHR cells, calcium flux fluo-8, FDSS agonist mode; activation, % at 2 µM; 360,000 compounds, 0.18% hits; AID 493084, 2011; in the data active means activation above about 30%; further: 0% is about no effect
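TRHR-expressing cells loaded with fluo-8 calcium dye; 23 nL library compound pin-transferred, kinetic FDSS fluorescence (Ex 480/Em 530) recorded about 180 s for agonist-induced calcium release, before a 10 nM TRH EC20 addition for potentiator mode.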
KCNH2 WT inh: qHTS for Inhibitors of KCHN2 3.1: Wildtype qHTS; U2OS, BacMam KCNH2, thallium flux FluxOr; stronger effect = lower value; activity change, % at 1.84 µM; 340,000 compounds, 0.37% hits; AID 720551, 2013;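 active means maximum activity change below -70%; inconclusive means maximum activity change between -70% and -50%; inactive means maximum activity change above -50%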; further: on the % scale 0 is the no-effect control and ±100 the full control effect
Target sequence (Q12809 whole entry, looked up): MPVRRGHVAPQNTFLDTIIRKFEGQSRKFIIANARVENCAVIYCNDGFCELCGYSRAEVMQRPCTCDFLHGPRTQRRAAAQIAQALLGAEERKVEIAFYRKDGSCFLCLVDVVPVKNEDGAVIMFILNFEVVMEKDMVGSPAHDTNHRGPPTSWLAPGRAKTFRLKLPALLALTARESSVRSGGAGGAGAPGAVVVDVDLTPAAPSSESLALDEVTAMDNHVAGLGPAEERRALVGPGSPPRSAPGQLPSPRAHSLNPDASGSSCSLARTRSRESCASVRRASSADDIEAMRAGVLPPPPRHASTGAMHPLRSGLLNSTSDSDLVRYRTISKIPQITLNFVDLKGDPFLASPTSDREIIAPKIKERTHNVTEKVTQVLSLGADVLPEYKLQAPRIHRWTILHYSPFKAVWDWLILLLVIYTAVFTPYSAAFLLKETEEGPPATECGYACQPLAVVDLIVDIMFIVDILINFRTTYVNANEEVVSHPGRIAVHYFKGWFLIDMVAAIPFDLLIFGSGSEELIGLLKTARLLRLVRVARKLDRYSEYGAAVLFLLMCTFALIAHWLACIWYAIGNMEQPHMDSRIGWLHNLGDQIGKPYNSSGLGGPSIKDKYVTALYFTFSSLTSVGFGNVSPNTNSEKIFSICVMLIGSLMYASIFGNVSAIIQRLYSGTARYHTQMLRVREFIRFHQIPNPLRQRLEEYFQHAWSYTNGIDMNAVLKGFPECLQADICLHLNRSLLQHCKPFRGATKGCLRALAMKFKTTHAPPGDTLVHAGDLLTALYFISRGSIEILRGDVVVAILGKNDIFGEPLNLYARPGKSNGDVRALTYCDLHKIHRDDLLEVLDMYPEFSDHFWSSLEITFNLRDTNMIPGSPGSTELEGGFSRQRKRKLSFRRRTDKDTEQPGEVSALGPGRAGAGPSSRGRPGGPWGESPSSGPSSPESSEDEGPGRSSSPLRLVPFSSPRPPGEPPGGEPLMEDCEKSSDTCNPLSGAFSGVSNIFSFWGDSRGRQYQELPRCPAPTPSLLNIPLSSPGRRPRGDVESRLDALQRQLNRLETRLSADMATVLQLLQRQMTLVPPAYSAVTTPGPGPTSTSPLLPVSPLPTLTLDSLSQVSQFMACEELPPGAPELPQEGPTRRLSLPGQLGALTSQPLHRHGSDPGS
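U2OS cells transduced with wild-type KCNH2 virus are loaded with FluxOr dye for 45 min, and thallium flux is measured in kinetic reads before and after stimulation buffer. Rate constants are normalized to DMSO controls.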
TRHR enhancer-2: qHTS for Small Molecule Agonists and Allosteric Enhancers of Human TRH Receptor: Confirmation Screen for Enhancers | TRH receptor cell assay, enhancer confirmation qHTS | shares compounds with TRHR enhancer-1 | AID 493076, 2011 | activity change, negative = inhibition, % at 46.1 µM | 970 tested, under 10 active;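 further: compound effect scored on response to added TRH at EC20 of 10 nM; 0% is about no effect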
TRHR agonist-2: qHTS for Small Molecule Agonists and Allosteric Enhancers of Human TRH Receptor: Confirmation Screen for Agonists | shares compounds with TRHR enhancer-1 | TRHR-expressing cells, agonist activation read-out | Potency, µM (doses to about 46.1 µM), without a hit: at the highest dose activation, hits mostly activators | 970 compounds, 8% hits; further: potency means the concentration at half of the fitted maximal effect; 0% is about no effect; nearly all actives have a fitted effect of over 75% in size
An asterisk follows results filed as active; ! = not confirmed by another sample. Unless noted, the call rests on the fitted dose curve; in most records, active means well fitted curve in the direction sought with a large enough effect; inconclusive means small, poorly fitted or top-dose-only effect, or another doubt; inactive means no such curve, though single readings can be large; an effect the other way counts as inactive or inconclusive.

CC(C(=O)c1ccccc1)[n+]1cccc(C(N)=O)c1 (centres undefined) was read as KCNH2 3.1 inh 5.9, TRPML1 agonist 0.7, TRPML1 inh 1.1, TRHR enhancer-1 41.1*, TRHR agonist-1 0.4, KCNH2 WT inh -7.0, TRHR enhancer-2 0.7 and TRHR agonist-2 -0.7%.
For Cc1cccc(OCC(=O)NCCCNC(=O)c2ccco2)c1 the results were KCNH2 3.1 inh 1.2, TRPML1 agonist 0.0, TRPML1 inh 17.2, TRHR enhancer-1 11.4, TRHR agonist-1 -1.3 and KCNH2 WT inh -0.2.
Screening CCOc1cc(C(=O)N2CCc3c([nH]c4ccccc34)C2c2ccccc2)cc(OCC)c1OCC (centres undefined) returned TRPML1 agonist -0.7, TRPML1 inh 20.1, TRHR enhancer-1 4.3 and TRHR agonist-1 0.7.
For Cc1ccc2nc(-c3ccc(NC(=O)COC(=O)c4cncc(Br)c4)cc3)sc2c1 the results were KCNH2 3.1 inh 12.8, TRPML1 agonist 1.8, TRPML1 inh 18.0, TRHR enhancer-1 43.7*, TRHR agonist-1 0.2, KCNH2 WT inh -1.9, TRHR enhancer-2 4.6 and TRHR agonist-2 -0.5%.
`CCCCCN1C=CC=C/C1=C\C=C(C#N)C#N` gave KCNH2 3.1 inh -5.6, TRPML1 agonist 14.1, TRPML1 inh -0.8, TRHR enhancer-1 -1.7, TRHR agonist-1 30.6*, KCNH2 WT inh -1.5, TRHR enhancer-2 -4.3 and TRHR agonist-2 20.6µM*.
CC(CSC(=O)c1ccccc1)C(=O)N1c2ccccc2CC1C(=O)O (centres undefined) was read as TRPML1 agonist -1.0.
For C/C(=N\NC(=O)CCCNc1ccccc1)c1ccncc1 the results were KCNH2 3.1 inh -7.8, TRPML1 agonist -0.2, TRPML1 inh -3.5, TRHR enhancer-1 0.8, TRHR agonist-1 0.8 and KCNH2 WT inh -2.4.
For CC(=O)Nc1ccc(NC(=O)CSC2=NCCS2)cc1 the results were KCNH2 3.1 inh 7.8, TRPML1 agonist 0.5, TRPML1 inh -12.9, TRHR enhancer-1 -1.2, TRHR agonist-1 -0.1 and KCNH2 WT inh 6.3.
CC(C)CC(=O)c1c[nH]c(C(=O)NCc2cccs2)c1 was read as KCNH2 3.1 inh 3.1, TRPML1 agonist -0.9, TRPML1 inh 52.7, TRHR enhancer-1 44.0*, TRHR agonist-1 -0.7, KCNH2 WT inh -7.2, TRHR enhancer-2 5.0 and TRHR agonist-2 0.3%.
For COc1cc(/C=C(/C#N)C(=O)NC(C)c2ccccc2)cc(OC)c1O (centres undefined) the results were KCNH2 3.1 inh -10.8, TRPML1 agonist 9.4, TRPML1 inh 13.1, TRHR enhancer-1 0.2, TRHR agonist-1 118.2*, KCNH2 WT inh -2.6, TRHR enhancer-2 7.8 and TRHR agonist-2 20.6µM*.
For COc1cc(C(=O)Nc2cccc(-c3cn4cccnc4n3)c2)cc(OC)c1OC the results were KCNH2 3.1 inh 17.4, TRPML1 agonist -0.6, TRPML1 inh 4.9, TRHR enhancer-1 62.6*, TRHR agonist-1 -0.1, KCNH2 WT inh 2.6, TRHR enhancer-2 10.0 and TRHR agonist-2 -0.4%.
Screening O=C(Nc1ccc(S(=O)(=O)Nc2nccc(C3Cc4ccccc4C(=O)O3)n2)cc1)c1ccccc1 (centres undefined) returned KCNH2 3.1 inh -14.6, TRPML1 agonist 2.0, TRPML1 inh 18.6, TRHR enhancer-1 42.8*, TRHR agonist-1 0.3, KCNH2 WT inh -1.5, TRHR enhancer-2 -4.7 and TRHR agonist-2 0.9%.
Screening CCS(=O)(=O)C1=NN2C(=N)/C(=C\c3ccc(OS(=O)(=O)c4ccccc4)cc3)C(=O)N=C2S1 returned KCNH2 3.1 inh 14.9, TRPML1 agonist -0.1, TRPML1 inh 18.0, TRHR enhancer-1 -3.3, TRHR agonist-1 -0.1 and KCNH2 WT inh -15.5.
For Cn1c(SCC(=O)NCc2ccco2)nnc1-c1ccc(S(=O)(=O)N2CCOCC2)cc1 the results were KCNH2 3.1 inh -3.0, TRPML1 agonist 4.8, TRPML1 inh -2.5, TRHR enhancer-1 47.4*, TRHR agonist-1 -0.2, KCNH2 WT inh -5.9, TRHR enhancer-2 -2.9 and TRHR agonist-2 -0.5%.
For O=C(Nc1cccc2ncccc12)c1ccc(Cl)cc1 the results were KCNH2 3.1 inh 16.1, TRPML1 agonist 0.1, TRPML1 inh 33.6, TRHR enhancer-1 59.6*, TRHR agonist-1 0.1, KCNH2 WT inh -7.5, TRHR enhancer-2 2.1 and TRHR agonist-2 -0.5%.
For Nc1c(C(=O)C2CC2)sc2nc(-c3ccccc3)cc(C(F)(F)F)c12 the results were KCNH2 3.1 inh inconclusive, TRPML1 agonist inconclusive, TRPML1 inh -8.8, TRHR enhancer-1 10.4, TRHR agonist-1 42.6*, KCNH2 WT inh -44.9, TRHR enhancer-2 9.4 and TRHR agonist-2 8.2µM*.
`COc1ccc(OC)c(CCNC(=O)CCCc2nnc3n(C)c(=O)c4sccc4n23)c1` gave KCNH2 3.1 inh -7.4, TRPML1 agonist -0.4, TRPML1 inh -0.5, TRHR enhancer-1 55.9*!, TRHR agonist-1 1.0, KCNH2 WT inh 3.4, TRHR enhancer-2 4.1 and TRHR agonist-2 -0.7%.
Screening CC1C(=O)CC(c2ccccc2)NC1c1ccccc1 (centres undefined) returned KCNH2 3.1 inh -6.8, TRPML1 agonist 0.5, TRPML1 inh -1.0, TRHR enhancer-1 44.9*, TRHR agonist-1 -0.2, KCNH2 WT inh -6.0, TRHR enhancer-2 -4.3 and TRHR agonist-2 2.0%.
Screening COc1ccc(N2C(=O)C(CN3CCN(C)CC3)C2c2ccccc2)cc1 (centres undefined) returned KCNH2 3.1 inh -9.8, TRPML1 agonist 1.0, TRPML1 inh 27.0, TRHR enhancer-1 67.4*, TRHR agonist-1 1.4, TRHR enhancer-2 5.7 and TRHR agonist-2 4.1%.
